Experimental data: PubChem BioAssay AID488890 (Southern Research Specialized Biocontainment Screening …, 2010)
Hit rate of the full screen: of about 320,000 compounds, about 1,300 (0.41%) were called active. Inconclusive results (about 3%) are left out. No rule for the calls is given here. Not all results are given here. Results with a measured potency or affinity are listed apart.

Test: growth inhibition of non-replicating M. tuberculosis (AID 488890);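 also: plate controls were DMSO cells for no effect and high antibiotic wells for full effect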
Conditions: Mycobacterium tuberculosis non-replicating, at 25 µM, stronger effect = higher value

Row | SMILES | inhibition [%]
1 | C=CCn1c(SCC(=O)Nc2ccccc2OC)nc2c([nH]c3ccccc32)c1=O | -4.69
2 | COc1ccccc1-c1nnc(SCc2nc3ccccc3[nH]2)n1C | 25.9
3 | O=C(Nc1cccc(F)c1)Nc1ccc2c(c1)C(=O)OC2 | -9.41
4 | Cc1cccc(C)c1OCC(=O)NCC1COc2ccccc2O1 (stereo not drawn) | -21
5 | CCN1CCN(c2ccc(NC(=O)c3ccco3)cc2Cl)CC1 | -16.6
6 | CCOC(=O)Cc1c(C)nc2c(C#N)c[nH]n2c1=O | -14.1
7 | CCOC(=O)Cc1cc(=O)n2[nH]cc(-c3ccc(Cl)cc3)c2n1 | 81.6
8 | CCOC(=O)Cc1c(C)nc2c(-c3cccc(Br)c3)cnn2c1C | -10.5
9 | CCOC(=O)Cc1c(C)nc2c(-c3ccccc3)c(C)[nH]n2c1=O | 23.1
10 | CC1=CC(C)(C)Nc2ccc(OS(=O)(=O)c3ccc(C)cc3)cc21 | -0.67
11 | CN(C)S(=O)(=O)n1ccnc1 | -7.18
12 | Oc1ccc(-c2nc3ncccn3c2Nc2ccc3c(c2)OCO3)cc1 | 0.55
13 | c1cnc2nc(-c3ccc4c(c3)OCO4)cn2c1 | 14.6
14 | COCCn1c(SCC(=O)NC(=O)NC2CCCC2)nc2ccccc2c1=O | -3.24
15 | CN(C)CCCNC(=O)CC1C[C@H](C(=O)N2CCOCC2)[C@@]2(CCC3CCCC3)c3[nH]c4ccccc4c3CCN2C1=O (stereo partly drawn) | 48.7
16 | CC(C)COc1ccc(Br)cc1CNC(C)(C)C | 72
17 | Cn1nnc(NCc2cc(Br)ccc2OCc2cccs2)n1 | 24.3
18 | C=CCOc1ccc(Br)cc1CNC(C)(C)C | 54.2
19 | CC(C)(C)NCc1ccccc1OCc1cccs1 | 6.2
20 | CC1CCCCN1CCn1c(=S)[nH]c2cc3c(cc2c1=O)OCO3 (stereo not drawn) | 9.55
21 | Cc1c(/C=C2\NC(=O)NC2=O)c2ccccc2n1C | 16.4
22 | O=c1cc(O)n(Cc2ccc(F)cc2)c(=O)[nH]1 | -1.55
23 | CCOCCCNC(=O)C1CCC(CNS(=O)(=O)c2cccc3nsnc23)CC1 (stereo not drawn) | -10.5
24 | COc1cccc2cc(C(=O)c3ccccc3)oc12 | 77.7

Row | SMILES | inhibition [%]
25 | COc1ccc(C(=O)c2cc3cccc(OC)c3o2)cc1 | 70.7
26 | O=C(COc1ccccc1Cl)N1CCN(C(=O)c2ccco2)CC1 | 6.78
27 | CCOCCOC(=O)c1[nH]c2c(c1C)C(=O)CC(c1cccs1)C2 (stereo not drawn) | 5.49
28 | Cc1[nH]c2ccc(Br)cc2c(=O)c1CN1CCCCC1 | 6.69
29 | CO/N=C/CC(=O)Nc1ccc(F)cc1F | -1.66
30 | O=C(O)CC(Cc1ccc(Cl)cc1)C(=O)Nc1ccc([N+](=O)[O-])cc1 (stereo not drawn) | 7.55
31 | O=C(C/C=N\OCc1ccc(Cl)cc1Cl)Nc1ccccc1 | 55.5
32 | O=C(Cc1ccc([N+](=O)[O-])cc1)Nc1ccc(Cl)cc1 | 12.6
33 | O=C(CCNC(=O)c1ccc([N+](=O)[O-])cc1)Nc1ccc(F)cc1F | 69.1
34 | COC(=O)C(/C=N/OCc1ccc([N+](=O)[O-])cc1)NC(=O)c1ccccc1 (stereo not drawn) | 1.7
35 | O=C(NCCCCc1ccccc1)C1CC(c2cccc(F)c2)=NO1 (stereo not drawn) | 9.38
36 | Nn1c(-c2ccccc2)nc2ccccc2c1=O | -12.5
37 | O=C(O)c1cnc(-c2ccccc2)nc1Sc1cccc(Cl)c1 | 53.3
38 | CCC(CC)NC(=O)COC(=O)c1cc(SC)ccc1Cl | 28.5
39 | CCOc1ccccc1N1CCN(CC(O)COC2CCCc3ccccc32)CC1 (stereo not drawn) | 59.7
40 | CN(C)C(=O)CSc1nnc([C@H](Cc2c[nH]c3ccccc23)NC(=O)OC(C)(C)C)o1 | -0.86
41 | CC(CCc1ccc(O)cc1)NC1c2ccccc2-c2ccccc21 (stereo not drawn) | 43.3
42 | CC(C)=N/N=C1\NC(=O)C(C)S1 (stereo not drawn) | 54
43 | O=C(CNC(=O)N1CC(=O)Nc2ccccc21)Nc1ccccc1F | -10.2
44 | N=C1S/C(=C\c2ccco2)C(=O)N1c1ccc2c(c1)OCO2 | 0.43
45 | COc1ccc(/C=C2\SC(=N)N(c3nccs3)C2=O)cc1OC | -5.11
46 | CN(C1CCCCC1)S(=O)(=O)c1cccc(C(=O)Nc2ccccn2)c1 | 25.5
47 | CCOP(=O)(Cc1cc(C(=O)CC)c(C)o1)OCC | -21.9
48 | Cc1ccc(Sc2ncccc2[N+](=O)[O-])cc1 | 23.3

Row | SMILES | inhibition [%]
49 | CC(C)(C)c1csc(Sc2ncccc2[N+](=O)[O-])n1 | 19.4
50 | O=c1ccnc(Sc2ncccc2[N+](=O)[O-])[nH]1 | 37.6
51 | O=[N+]([O-])c1cccnc1Sc1ccc(F)cc1 | 18.3
52 | CCn1c(=O)n(-c2ccc(Cl)cc2)c(=O)c2c3c(sc21)COC(C)(C)C3 | 5.56
53 | O=C(COC(=O)Cc1ccsc1)Nc1ccc(Cl)cc1F | 70.1
54 | CC(C)(C)OC(=O)CNC(=O)c1[nH]cnc1C(=O)NC1CCNCC1 | -8.53
55 | COc1ccc(OCCCC(=O)NCc2ccco2)cc1 | 56.7
56 | Cc1ccc(OCCCC(=O)NCc2ccco2)cc1 | 53.7
57 | CC1CCN(C(=O)c2cc3c(=O)n4ccccc4nc3s2)CC1 | -10.7
58 | CCCCN(C)Cc1c(C)[nH]c2ccc(C)cc2c1=O | 3.45
59 | CC(CCc1ccccc1)NC(=O)c1ccc(F)cc1 (stereo not drawn) | 65.9
60 | CN(C)CCCN(C(=O)c1ccc(S(=O)(=O)N2CCCCC2)cc1)c1nc2cc3c(cc2s1)OCO3 | 20.6
61 | CC(C)c1ccc(/C=N/NC(=O)c2c(Cl)cnn2C)cc1 | -10.4
62 | CSCCOC(=O)COc1ccc(/C=N/NC(=O)c2nn(C)cc2Cl)cc1 | 75.7
63 | COc1cc(CN2CCN(Cc3ccc(SC)cc3)CC2)cc(OC)c1O | -26.9
64 | N/C(=N\N=C\c1cccs1)SC1CC(=O)N(c2cccc([N+](=O)[O-])c2)C1=O (stereo not drawn) | -1.1
65 | COc1ccc(N(CN2C(=O)c3ccccc3C2=O)C(=O)C(C)C)cc1 | 2.08
66 | Cc1ccc(C(=O)Nc2ncc(Cc3ccc(F)cc3)s2)o1 | 13.4
67 | O=C(Nc1ncc(Cc2ccccc2)s1)C1COc2ccccc2O1 (stereo not drawn) | 64
68 | Cc1ccc(Cc2cnc(NC(=O)c3ccco3)s2)cc1 | 79
69 | O=C(Nc1ncc(Cc2ccccc2Cl)s1)c1ccc([N+](=O)[O-])cc1 | -27.1
70 | CC(C)C(=O)Nc1ncc(Cc2ccccc2Cl)s1 | 4.24
71 | CC(C)C(=O)Nc1ncc(Cc2ccc(Cl)cc2)s1 | 32.4
72 | CC(=O)Nc1ncc(Cc2cccc(Cl)c2)s1 | 36.5

Row | SMILES | inhibition [%]
73 | Cc1ccc(C(=O)Nc2ncc(Cc3ccccc3)s2)o1 | 32.2
74 | O=C(CSc1oc(-c2ccc(F)cc2)nc1S(=O)(=O)c1ccccc1)NCC1CCCO1 (stereo not drawn) | -4.84
75 | CCc1cc(CNC(=O)c2ccc(OC3CCN(CCc4ccccc4)CC3)cc2)on1 | 4.71
76 | CN(CC(=O)Nc1cccc(F)c1)C(=O)c1ccccc1Cc1ccccc1 | -4.13
77 | O=C(NCc1ccco1)c1cccc(S(=O)(=O)N2CCCCC2)c1 | 16.4
78 | CCN1CCN(C(=O)/C(=C/c2ccco2)NC(=O)c2ccccc2)CC1 | -2.48
79 | O=C(CCC(=O)N1CCOc2ccccc21)N1CCCCC1 | -34.4
80 | CN(C)CCCN(C(=O)c1ccc(N2C(=O)CCC2=O)cc1)c1nc2c(F)cccc2s1 | -7.06
81 | CCN1CCCC1CNC(=O)C(=O)NC(C)c1ccccc1 (stereo not drawn) | 5.13
82 | COCc1cc(=O)[nH]c(SCC(=O)c2ccccc2)n1 | -7.52
83 | O=c1c2ccccc2sn1-c1ccc(F)cc1 | -1.44
84 | O=C(O)c1cccc(-n2sc3ccccc3c2=O)c1 | -0.63
85 | CC1(C)CC(=O)C2=C(C1)OC1=C(C(=O)CC(C)(C)C1)C2c1ccccc1 | -3.44
86 | CN(CC(=O)Nc1ccc(S(N)(=O)=O)cc1)C1CCCCC1 | -0.54
87 | Cc1ccc(NC(=O)CN2CCCCCC2)cc1Br | 5.31
88 | Cc1ccc(NC(=O)CN(C)C2CCCCC2)cc1Cl | 72.6
89 | COc1ccc(NC(=O)CN(C)C2CCCCC2)cc1Cl | 33.9
90 | CCC(=O)Nc1ccc2oc(-c3cccc(C)c3)nc2c1 | -26.3
91 | COCC(=O)Nc1ccccc1C(=O)Nc1ccc(OC)cc1 | -1.58
92 | COc1ccc(CCN(C)C2CCCN(S(C)(=O)=O)C2)cc1OC (stereo not drawn) | -23.7
93 | O=C(CN1CCN(c2ccccc2F)CC1)c1c[nH]c2ccccc12 | 4
94 | COc1ccc(-n2nc(C(=O)NCC(=O)N3CCN(c4ccc(F)cc4)CC3)c3ccccc3c2=O)c(OC)c1 | 3.71
95 | N#Cc1ccc(C(=O)CN2CCN(c3ccccc3)CC2)cc1 | 3.58
96 | COc1ccc(N2CCN(C(=O)C3CCN(C(=O)c4ccc([N+](=O)[O-])cc4)CC3)CC2)cc1 | 21.3

Row | SMILES | inhibition [%]
97 | CS(=O)(=O)N(CC(=O)N1CCN(c2ccc(F)cc2)CC1)c1cccc(Cl)c1 | -4.05
98 | O=C(NCc1cccnc1)c1ccc(S(=O)(=O)N2CCCCCC2)cc1 | 5.4
99 | CC(C)c1ccc(NC(=O)COc2ccccc2)cc1 | 75.1
100 | O=C(COc1ccc(-n2ccnc2)cc1)Nc1cccc(F)c1 | 62.5
101 | COCC(=O)Nc1ccc(C)c(Cl)c1 | 57.3
102 | COc1cc(NC(=O)COc2ccc(-n3ccnc3)cc2)cc(OC)c1 | 57.6
103 | Cc1ccc(NC(=O)COc2ccccc2C(=O)Nc2ccccc2)cc1Cl | -4.97
104 | Cc1ccc(NC(=O)COc2ccccc2C=O)cc1Cl | 11.5
105 | CCOCC(=O)Nc1ccc(Br)c(C)c1 | 78.4
106 | Cc1ccc(NC(=O)CCC(=O)NNC(=O)COc2ccccc2)cc1C | -33.1
107 | CC(C)n1ncc(C(N)=O)c1N | -11
108 | O=C(CO/N=C/c1c(Cl)cccc1Cl)NNC(=O)c1ccc(Cl)cc1 | -1.83
109 | CCn1ccnc1CN(C)C(=O)CCc1nnc(CCC2CCCCC2)o1 | 6.59
110 | Cc1cccc(-n2c(-c3ccncc3)n[nH]c2=S)c1C | 13.2
111 | Nc1nc(SCCC(F)=C(F)F)n[nH]1 | 2.3
112 | Cc1cccc(OCC(=O)Nc2ccc3nc(C)sc3c2)c1 | 75.1
113 | O=C(CC(Nc1ccc(Cl)cc1)C(=O)O)c1ccccc1 (stereo not drawn) | 58.9
114 | Cc1nc2ccc(NC(=O)Cc3cccc(F)c3)cc2s1 | 3.01
115 | O=C(CC(Nc1ccccc1)C(=O)O)c1ccccc1 (stereo not drawn) | 28.9
116 | CC(=O)c1ccccc1OCc1ccc(S(=O)(=O)Cc2ccccc2)cc1 | 46
117 | O=C(NCc1ccccc1F)C1CCCN1C(=O)Nc1ccc(F)cc1 (stereo not drawn) | 5.39
118 | CC1CN(C(=O)COc2ccc3ccccc3c2Br)CC(C)O1 (stereo not drawn) | 3.67
